The entries come from a sample that favours hits as a whole.
Tg IFNy HTS – blocks Toxoplasma gondii growth in the presence of IFN-gamma. Toxoplasma gondii growth in IFN-gamma-treated host cells; stronger effect = lower value. 69,000 compounds, 3.8% hits. AID 1259416. activity change, negative = inhibition, % (concentration not given with the values); in the data active = activity change below about -70%, passing the limit was not always enough;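 note: host cells are HeLa cells infected with Toxoplasma gondii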
Hits are given with their value; i = inactive; ! = not active in a repeat.

SMILES | Tg IFNy HTS
O=c1[nH]c2ccccc2c(O)c1-c1nc(-c2ccc(Br)cc2)no1 | i
CCc1cnc(N2CCC3(CCN(C(=O)c4cnccn4)CC3)C2)nc1 | i
COc1nc(C)cc(C)c1CNC(=O)c1cc2n(n1)CCCN(C)C2 | i
Cc1ccc(Nc2nc(-c3nnc(-c4ccc(F)cc4)o3)nc3ccccc23)cc1 | i
O=c1[nH]c2cc(C(F)(F)F)cc(Br)c2[nH]c1=O | i
Cc1cc(C)n(CC2(CNC(=O)CN3CCCN(C)CC3)CC2)n1 | i
O=C(NCc1ccccc1)c1c(O)c2cccnc2n(-c2ccccc2)c1=O | i
CC[C@@H]1N(Cc2nccs2)CCC[C@@]12CCC(=O)N2CCOC | i
Cc1nn(Cc2nc(-c3ccc(NC(=O)C4CCCC4)cc3)oc2C)c(C)c1C | i
CC(=O)c1ccc(N2CCc3nnc(CCc4ccccc4)n3CC2)nc1 | i
CCc1cnc(C)nc1NCCNc1nc(C)cc(=O)[nH]1 | i
Cc1nn(-c2ccccc2)nc1C(=O)Sc1ccc(Cl)cc1 | i
Cc1csc(CN2CCOc3c(O)cc(-c4ccc(C)s4)cc3C2)n1 | i
CCOC(=O)N1CCN(C(=O)c2ccc(N3CCC(NCc4cccs4)CC3)cc2)CC1 | i
COc1ccc(NC(=O)CSc2nnc3c(C)cc4ccccc4n23)cc1 | i
CCc1nc(Cn2nc(C3CCCNC3)n(-c3ccccc3)c2=O)cs1 (centres undefined) | i
O=C(NCc1cc(F)cc(F)c1)c1c(O)c2cccnc2n(-c2cccc(F)c2)c1=O | i
Fc1cccc(CN2C3COCC2CC(OCC2CC2)C3)c1 (centres undefined) | i
COc1ccccc1C(=O)Nc1ccc(-c2nc(Cn3nc(C)cc3C)c(C)o2)cc1 | -84.7
CCCn1nnnc1SCC(=O)N1C(C)CCCC1C (centres undefined) | -75.7
COCCc1nnc(NC(=O)C2(Cc3ccccc3-c3cccnc3)CCOCC2)s1 | i
Cc1nn(-c2ccc(F)cc2F)c(=O)c2nc(-c3ccccc3)sc12 | i
Cc1ccc(-c2coc(-c3ccc(NC(=O)Nc4ccc5c(c4)OCO5)cc3)n2)c(C)c1 | i
COC(=O)c1c(NCC(C)C)c2cccc(Cl)c2[nH]c1=O | i
CN(C)S(=O)(=O)N1CCC2(CC1)CN(CC1CC1)Cc1ccccc12 | i
SMILES | Tg IFNy HTS
Cc1nc(-c2ccc(F)cc2)nc2c1CCN(C(=O)C(C)C)CC2 | i
Cc1cccc(C)c1-c1c(-c2ccccc2)ncn1CC(O)CO (centres undefined) | i
O=C(Sc1ccc(Cl)cc1)c1ccc(-c2cccs2)s1 | -104.2
O=C1CN(C(=O)CN2CCCC(Cc3nc4ccccc4[nH]3)C2)c2ccccc2N1 (centres undefined) | i
Cc1c(C(=O)NCCS(=O)(=O)c2ccc(F)cc2)cccc1N1CCOCC1 | i
CC1CCN(S(=O)(=O)c2ccc3c(ccc(=O)n3CC(=O)NC3CCCC3)c2)CC1 | i
O=C(c1cccc(F)c1)N1CC2CC(C1)N(CCO)C2 (centres undefined) | i
c1ccc(-n2nnnc2CSc2nc3ccccc3[nH]2)cc1 | i
CCOC(=O)c1nc(NCc2ccc3c(c2)OCO3)c2ccccc2n1 | i
CC(c1ccccc1-n1cccn1)n1ccnc1-c1ccco1 (centres undefined) | i
O=C(O)c1ccc2cc(-c3ccc(O)c(C45CC6CC(CC(C6)C4)C5)c3)ccc2c1 | -74.3
CCOC(=O)c1nc(Nc2cc(F)ccc2F)c2ccccc2n1 | i
c1cncc(COCC2CNCc3nccn3C2)c1 (centres undefined) | -82
COc1ccc(S(=O)(=O)N(Cc2nc(-c3cccc(C)c3)oc2C)c2ccccc2OC)cc1 | i
C=CCOCC1CN(C(=O)c2ccc[nH]2)Cc2ccnn2C1 (centres undefined) | i
CCn1c(=O)c(-c2nc(-c3ccccc3C)no2)c(O)c2ccc(F)cc21 | i
CC(C)N(C)Cc1ncn2c1CN(CC(=O)N(C)C)CCC2 | i
N#CCN1CCC(n2cccn2)c2cc(NC(=O)c3ccco3)ccc21 (centres undefined) | i
CCOC[C@@H]1CCC[C@]12CN(S(=O)(=O)c1cn(C)cn1)CCO2 | i
COc1cc(=O)[nH]c(SCC(=O)Nc2ccc(Cl)cn2)n1 | i
Cc1cc(Nc2ccccn2)cc(C2CCCN(S(=O)(=O)c3ccc(F)cc3)C2)n1 (centres undefined) | i
Cc1oc(-c2ccccc2Cl)nc1Cn1cnc2onc(C)c2c1=O | i
Cc1ccccc1NC(=O)c1c(O)c2cccnc2n(-c2cccc(F)c2)c1=O | -94.0
Cn1nccc1C(=O)C1CCN(C(=O)CSc2nc3ccccc3s2)CC1 | i
COc1ccc(-c2nc(C)c(CCNC(=O)C(=O)Nc3ccc(F)cc3)s2)cc1OC | i
SMILES | Tg IFNy HTS
CCN1c2cc(C)ccc2-n2cccc2C12CCN(S(=O)(=O)c1cc(OC)ccc1OC)CC2 | -103
O=S(=O)(c1ccccc1Cl)N1CCc2nc(-c3ccccc3)sc2C1 | i
CCN1CCC2(CC1)OC(=O)C(C)=C2C(=O)Nc1ccc2c(c1)OCO2 | i
COc1cccc(C(=O)N2CCc3c([nH]c4ccccc34)C2c2ccc(C)cc2)c1 (centres undefined) | -126.5
CCc1ccccc1NC(=O)c1c(O)c2cccnc2n(-c2cccc(F)c2)c1=O | -104.4
COc1ccccc1CNc1nc(-c2nnc(-c3ccc(C)cc3)o2)nc2ccccc12 | i
CSc1cccc(NC(=O)N2CCC(c3nc(C(=O)N(C)C)c(C)o3)CC2)c1 | i
Cc1noc(C[C@@H]2COC[C@@H]3CN(S(C)(=O)=O)C[C@@H]32)n1 | i
O=C(NCCN1CCOCC1)c1csc(-c2ccc(N3CCCC3)nc2)n1 | -100
CC1CCCCN1S(=O)(=O)c1ccc2c(c1)CCC(=O)N2CC(=O)Nc1ccccc1 (centres undefined) | i
COc1ccc(Oc2ccc(NC(=O)Nc3ccc(SC(F)(F)F)cc3)cn2)cc1 | -88
Cc1ccc(NC(=O)Cn2c(=O)cc(C(=O)N3CCCC3)c3ccccc32)cc1 | i
Cc1ccc(C(=O)N2CCC3OCCCC3(COCC3CC3)C2)cn1 (centres undefined) | i
O=C(NCc1ccccn1)[C@@H]1C[C@H]2CCN(c3ncccn3)C[C@@H]2O1 | i
Cc1cc(C(=O)N2CCOc3c(O)cc(-c4ccccc4C)cc3C2)no1 | i
COc1c(Cl)cc(Cl)cc1CNCCCN1CCOCC1 | i
Nc1ccnc(N2CCC(c3[nH]ncc3-c3cccc(F)c3)CC2)n1 | i
O=S(=O)(NCCc1ccncc1)c1cc(C(F)(F)F)cc(C(F)(F)F)c1 | i
Cc1ccc(C(CNC(=O)c2cc3n(n2)CCN(C)C3)N2CCOCC2)o1 (centres undefined) | i
O=C(O)c1ccc(OCc2ccccc2)cc1 | i
COc1ccc(CC(=O)N2CCC3(CC2)NC(=O)c2ccc(F)cc2N3C)cc1 | i
CNC(=O)NCC1CCC2(CCN(c3nncs3)CC2)CO1 (centres undefined) | i
O=C1NC(=Nc2ccc(Cl)cc2)SC1Cc1ccccc1 (centres undefined) | -91.9
CCn1ncc(-c2cc(C(=O)Nc3cc4c(cc3Cl)NC(=O)CO4)on2)c1C | i
CCOc1ccc(-n2cnnc2)cc1-n1cccc1 | -74
O=C(Cn1ncc2c(N3CCCC3)ncnc21)Nc1cccc(Cl)c1 | i
N#CCCN(Cc1cccs1)S(=O)(=O)c1ccc2c(c1)CCO2 | -91
